From PMC4336329 (PLoS ONE, 2015)
Out of some 310,000 compounds screened, about 14,000 (4.5%) showed an effect of 50% or more. Effects have a minus sign here. Only a selection was taken, and strong results are over-represented in it overall.

target: human ether-à-go-go-related gene (hERG) potassium channel (human, UniProt Q12809); assay: primary screen, population patch clamp on CHO cells stably expressing hERG; higher = less effect of the substance
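Note: peak tail current of the secondary pulse compared with the same well before compound.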

Sequence of human ether-à-go-go-related gene (hERG) potassium channel (Q12809 whole entry, looked up): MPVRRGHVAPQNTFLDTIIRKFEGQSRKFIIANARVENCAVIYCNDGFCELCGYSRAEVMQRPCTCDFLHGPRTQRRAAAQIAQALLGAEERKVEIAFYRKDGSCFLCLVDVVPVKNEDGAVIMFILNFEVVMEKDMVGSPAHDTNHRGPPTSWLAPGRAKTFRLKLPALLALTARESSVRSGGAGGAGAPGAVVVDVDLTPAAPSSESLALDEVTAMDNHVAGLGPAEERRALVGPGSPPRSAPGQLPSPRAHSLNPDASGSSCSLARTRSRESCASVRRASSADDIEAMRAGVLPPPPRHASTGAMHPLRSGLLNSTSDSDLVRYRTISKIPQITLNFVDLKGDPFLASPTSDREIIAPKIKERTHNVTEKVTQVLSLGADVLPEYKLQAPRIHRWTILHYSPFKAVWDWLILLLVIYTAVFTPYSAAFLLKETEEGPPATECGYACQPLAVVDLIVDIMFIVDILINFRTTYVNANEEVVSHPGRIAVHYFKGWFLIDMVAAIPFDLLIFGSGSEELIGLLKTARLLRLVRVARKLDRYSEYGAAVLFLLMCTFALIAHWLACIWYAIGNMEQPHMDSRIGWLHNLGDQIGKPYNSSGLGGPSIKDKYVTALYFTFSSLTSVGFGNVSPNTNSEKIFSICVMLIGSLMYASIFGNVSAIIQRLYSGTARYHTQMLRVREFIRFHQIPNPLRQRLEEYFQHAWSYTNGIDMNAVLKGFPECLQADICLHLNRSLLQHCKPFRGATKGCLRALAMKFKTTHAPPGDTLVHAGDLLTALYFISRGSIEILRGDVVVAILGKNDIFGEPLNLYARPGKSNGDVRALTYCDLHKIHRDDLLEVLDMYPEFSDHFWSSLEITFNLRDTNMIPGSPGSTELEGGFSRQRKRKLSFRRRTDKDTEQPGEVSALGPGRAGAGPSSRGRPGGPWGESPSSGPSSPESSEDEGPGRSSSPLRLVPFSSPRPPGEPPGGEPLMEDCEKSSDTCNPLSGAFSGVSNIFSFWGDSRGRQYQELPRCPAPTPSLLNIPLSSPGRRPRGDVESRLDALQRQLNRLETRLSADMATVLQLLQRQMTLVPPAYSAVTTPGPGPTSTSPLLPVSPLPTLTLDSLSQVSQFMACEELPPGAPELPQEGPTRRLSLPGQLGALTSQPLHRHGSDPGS

SMILES | hERG current change (%, negative = inhibition) at 10uM [%]
CC1(C)Cc2sc3c(=O)[nH]c(=S)[nH]c3c2CO1 | 16.6
Cc1ccc(-c2ccc(=O)n(CC(=O)N3CCC4(CC3)OCCO4)n2)cc1 | 5.07
Cc1ccccc1CN1CCC(N2CCC(C(=O)NCC3CCCO3)CC2)CC1 (stereo not shown) | -1.07
Cc1cc(C)c2sc(N(CCCN(C)C)C(=O)c3ccc(S(=O)(=O)N4CCCc5ccccc54)cc3)nc2c1.Cl | 0.702
COC(=O)c1cc(S(=O)(=O)NCC2CCN(Cc3cccc(F)c3)CC2)c[nH]1 | -16.7
COc1ccc(C2N(c3cc(Cl)ccc3OC)C(=O)C3CCCN32)cc1OC (stereo not shown) | -4.91
C=CCNC(=O)c1ccc(C(=O)c2ccccc2)cc1 | -27.8
C#CCOCCOCCOCCNc1nc(N2CCN(C(=O)[C@H]([C@@H](C)CC)n3cc([C@@H](N)CO)nn3)CC2)nc(N2CCN(C(=O)[C@H]([C@@H](C)CC)n3cc([C@@H](N)CC(C)C)nn3)CC2)n1.Cl | 7.34
N#Cc1ccsc1NC(=O)CN1CCN(c2ccccc2)CC1 | 1.63
CCOC(=O)C1=C(C)N=c2s/c(=C\c3ccc(O)c([N+](=O)[O-])c3)c(=O)n2C1c1ccccc1OC (stereo not shown) | -61.7
CC(=O)Nc1ccccc1C(=O)OCC(=O)c1ccccc1Cl | -12
O=C(NCC(=O)N1CCN(Cc2ccccc2)CC1)c1ccc(Br)cc1 | -53.5
O=C(COc1ccc(/C=C\[N+](=O)[O-])cc1)N1CCOCC1 | -17.7
O=C(c1ccccc1Br)N1CCC(c2nc3ccccc3s2)CC1 | -35.1
N#Cc1c(N)n(CCNC(=O)c2cccs2)c2nc3ccccc3nc12 | 10.4
OCCC1CN(Cc2cc3c(cc2Cl)OCO3)CCN1C1CCCC1 (stereo not shown) | -50.8
CCSc1ccc2cc(OC)ccc2[n+]1CC.[I-] | 10.8
Cc1[nH]n(-c2ccccc2)c(=O)c1/C=N/NC(=O)c1ccccc1F | 2.32
CCOC(=O)c1c(C)[nH]c(C)c1C(=O)COC(=O)c1cccc(S(=O)(=O)NC)c1 | -7.56
O=C(Nc1ncc(C(F)(F)F)cc1Cl)C1COc2ccccc2O1 (stereo not shown) | -3.76
COC(=O)CSc1nnc(-c2ccoc2C)n1-c1ccc(C)cc1 | -37
O=C(Nc1cc(C(=O)N2CCCC2)ccc1N1CCCC1)c1ccccc1F | -74.6
